Compound activity: PubChem, National Center for Advancing Translational Sciences (NCATS)
CBFb RUNX1 block = qHTS Assay for Compounds Blocking the Interaction Between CBF-beta and RUNX1 for the Treatment of Acute Myeloid Leukemia; Runt-related transcription factor 1 (Homo sapiens) + Core-binding factor subunit beta …; AlphaScreen CBFb-His/RUNX1-biotin binding, biochemical; Potency, µM (highest dose often 59.8 µM), for inactives: at the highest dose activity, negative = inhibition, most hits filed as inhibitors; 230,000 tested, under 10 active; further: % of control where 0% means no effect
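AlphaScreen binding: CBFb-His and RUNX1-biotin (30 nM each) preincubated 20 min, compound added for 15 min, then nickel and streptavidin beads for 90 min, all at room temperature. Disruption of the interaction by any mechanism counts as activity.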
HttQ103 aggreg = qHTS Multiplex Assay to Identify Dual Action Probes in a Cell Model of Huntington: Aggregate Formation (GFP). PC12 HttQ103-GFP aggregates, Acumen cytometry, 40 h. Potency, µM (highest dose often 46.1 µM), for the others: at the top dose activity change, negative = inhibition, hits mostly inhibitors. 220,000 tested, 1.1% active. AID 1688, 2009; further: potency means the concentration at half of the fitted maximal effect; on the % scale 0 is the no-effect control and ±100 the full control effect; nearly all actives have a fitted effect of over 60% in size
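Using laser scanning cytometry, GFP-positive aggregates were counted after lysis of PC12 cells induced with 100 nM tebufenozide to express HTT exon 1 Q103–GFP. Compounds were tested in titration.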
MBNL1-CUG inh = qHTS Assay for Inhibitors of MBNL1-poly(CUG) RNA binding; Muscleblind-like protein 1 (Homo sapiens), Q9NR56; TR-FRET MBNL1-His/biotin-(CUG)12 binding, 665/545 ratio; Potency, µM (top dose mostly 57.5 µM), for inactives: at the top dose activity change, negative = inhibition, hits mostly inhibitors; 280,000 tested, 0.036% active; AID 2675, 2010; active means well fitted inhibition curve with a large enough effect in the signal ratio, with a control signal flat, not every such curve was filed as active; inconclusive means small, poorly fitted or top-dose-only effect, or effect the other way, or a change in a side signal; inactive means no such curve, though single readings can be large or run the other way; the % refers to the signal ratio; further: potency means the concentration at half of the fitted maximal effect; on the % scale 0 is the no-effect control and ±100 the full control effect
Target sequence (Q9NR56 whole entry, looked up): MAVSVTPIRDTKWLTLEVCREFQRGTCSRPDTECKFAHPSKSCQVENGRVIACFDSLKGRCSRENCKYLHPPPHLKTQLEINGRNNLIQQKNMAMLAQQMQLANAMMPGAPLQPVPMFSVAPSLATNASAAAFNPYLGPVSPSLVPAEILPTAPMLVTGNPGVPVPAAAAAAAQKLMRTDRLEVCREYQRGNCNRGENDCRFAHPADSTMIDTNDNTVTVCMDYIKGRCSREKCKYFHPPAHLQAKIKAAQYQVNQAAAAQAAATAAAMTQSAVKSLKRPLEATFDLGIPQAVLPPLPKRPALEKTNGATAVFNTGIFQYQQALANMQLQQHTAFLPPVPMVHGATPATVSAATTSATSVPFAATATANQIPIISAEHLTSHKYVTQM
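His-tagged MBNL1 binding to biotinylated (CUG)12 RNA was measured by TR-FRET using terbium anti-His antibody (0.055 ng/ul final) and streptavidin-XL665 (5 nM final). Compounds were titrated 92 nM to 58 uM; 60 min at room temperature.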
HTT cytoprotect = qHTS Multiplex Assay to Identify Dual Action Probes in a Cell Model of Huntington: Cytoprotection (ATP) | 230,000 tested, 0.14% active | PC12 HTT-Q103 induced, cytoprotection, ATP luminescence, 40 h | Potency, µM (top dose mostly 56.4 µM), without a hit: cytoprotection (ATP increase), most hits filed as activators; further: potency means the concentration at half of the fitted maximal effect; % of control where 0% means no effect; nearly all actives have a fitted effect of over 45% in size
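Compounds added alongside 100 nM tebufenozide, which induces toxic Q103 huntingtin exon 1-GFP in stable PC12 cells; surviving cells quantified by luminescent ATP measurement. Medium: phenol red-free DMEM, 5% equine and 5% calf serum.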
Lamin A splicing = qHTS Assay for Modulators of Lamin A Splicing; 200,000 tested, 0.01% active; Potency, µM (highest dose often 46.1 µM), inactives show at the highest dose ratio change, negative = inhibition, actives largely listed as inhibitors; HeLa LMNA splicing GFP/RFP minigene ratio, 48 h; AID 1487, 2009; active means well fitted inhibition curve with a large enough effect in the signal ratio, with a control signal flat, not every such curve was filed as active; inconclusive means small, poorly fitted or top-dose-only effect, or effect the other way, or a change in a side signal; the % refers to the signal ratio; further: potency means the concentration at half of the fitted maximal effect; on the % scale 0 is the no-effect control and ±100 the full control effect
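S3 HeLa stable clones carrying a lamin A-EGFP splicing minigene plus DsRed2 were seeded at 600 cells/well in Opti-MEM with 2% FBS, pin-dosed and incubated 48 h at 37°C. Acumen cytometry (488 nm) gave the GFP/RFP total-intensity ratio.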
NPSR antag = qHTS Assay for Antagonists of the Neuropeptide S Receptor: cAMP Signal Transduction; Potency, µM (doses to about 38.3 µM), without a hit: at the highest dose activity change, negative = inhibition, most hits filed as inhibitors; 220,000 tested, 1% active; Q6W5P4; AID 1461, 2008; CHO-NPSR cells, cAMP TR-FRET, antagonist mode; further: potency means the concentration at half of the fitted maximal effect; on the % scale 0 is the no-effect control and ±100 the full control effect; nearly all actives have a fitted effect of over 50% in size
Target sequence (Q6W5P4 whole entry, looked up): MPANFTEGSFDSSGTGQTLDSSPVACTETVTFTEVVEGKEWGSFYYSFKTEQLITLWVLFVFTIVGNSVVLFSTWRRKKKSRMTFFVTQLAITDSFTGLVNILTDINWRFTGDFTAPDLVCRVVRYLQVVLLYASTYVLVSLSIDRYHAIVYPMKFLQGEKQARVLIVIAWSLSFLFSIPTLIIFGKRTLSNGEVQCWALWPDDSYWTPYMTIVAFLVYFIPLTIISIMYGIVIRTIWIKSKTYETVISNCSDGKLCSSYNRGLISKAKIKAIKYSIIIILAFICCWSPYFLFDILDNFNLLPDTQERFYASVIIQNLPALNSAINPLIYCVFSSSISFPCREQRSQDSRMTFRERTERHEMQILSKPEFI
Numbers without * were called inactive; ? = inconclusive; · = no result shown; [ ] = remark or other dose. Shown are actives, neighbours in structure and some others; about 1.1% of the full set was active somewhere. Unless noted, the call rests on the fitted dose curve; in most records, active means well fitted curve in the direction sought with a large enough effect; inconclusive means small, poorly fitted or top-dose-only effect, or another doubt; inactive means no such curve, though single readings can be large; an effect the other way counts as inactive or inconclusive.

SMILES | CBFb RUNX1 block | HttQ103 aggreg | MBNL1-CUG inh | HTT cytoprotect | Lamin A splicing | NPSR antag
COc1ccc2c(c1)OC(=O)CC2c1ccc2c(c1)OCO2 (configuration not stated) | -7%[89.1 µM] | · | · | -3% | · | ·
C=CCOn1c(C)c(C(C)=O)c2c3no[n+]([O-])c3ccc21 | 8% | 22µM* | 11% | 7%[10 µM] | -2% | -18%[46.1 µM]
O=C(/C=C/c1ccc(N2CCCCC2)c([N+](=O)[O-])c1)c1ccc(O)cc1 | ? | 18µM* | 2% | -5%[10 µM] | ? | -42%
CC(C)OC(=O)NCCOC(=O)Nc1ccc(Cl)c(Cl)c1 | -4% | 7.1µM* | -2% | 26%[10 µM] | ? | -17%[46.1 µM]
CCNC1=C(Cl)C(=O)c2ccccc2C1=O | · | 13µM* | ? | -25% | ? | 4%[46.1 µM]
CCOc1ccc(OCC)c(NS(=O)(=O)c2ccc3c(c2)CCCN3C(C)=O)c1 | · | · | · | · | 15%[46 µM] | ·
Cc1cccc2c(C(=O)N3CCN(C(=O)c4ccco4)CC3)cc(-c3cccc(Br)c3)nc12 | -12% | 8.9µM* | 8% | 29%[10 µM] | ? | -36%
N=c1c2c(n(Cc3cccc(Cl)c3)c3c1CCC3)CCCC2 | 1% | 10µM* | 0% | -43%[10 µM] | ? | -13%
Cn1c2c(c(=O)n(C)c1=O)C(NS(=O)(=O)c1ccccc1)(C(F)(F)F)C(=O)N2 (configuration not stated) | 1% | 11% | -2% | 3.5µM* | -3% | -1%[46.1 µM]
CCCc1ccc(OCc2ccc(C(=O)N3CCN(c4ccccn4)CC3)o2)c(OC)c1 | -3% | 18µM* | -2% | -16%[0.074 µM] | ? | -28%[46.1 µM]
Cc1ccc(CNC(=O)C2CCN(c3ncnc4c3nc3n4CCCCC3)CC2)cc1 | · | · | · | · | 10%[46 µM] | ·
CCCCN(c1ccccc1)c1ncnc2nc[nH]c12 | -5% | ? | -7% | -2% | -17% | -11%
CN1/C(=C\C=N\NC(=O)c2ccccc2Br)C(C)(C)c2ccccc21 | 5% | 11µM* | 20% | -1%[10 µM] | ? | -3%
Cc1sc2ncnc(N/N=C/c3ccccc3O)c2c1C | · | 2.5µM* | · | -73%[10 µM] | ? | -8%
Cc1ccc(-n2nnc3c(=O)n(CC(=O)OCc4ccccc4)cnc32)cc1 | 13% | 0.0028µM* | 0% | · | -10% | 0%[46.1 µM]
CC(N)C(=O)NCC(=O)NC1CSSCC(C(=O)O)NC(=O)C(CO)NC(=O)C(C(C)O)NC(=O)C(Cc2ccccc2)NC(=O)C(C(C)O)NC(=O)C(CCCCN)NC(=O)C(Cc2c[nH]c3ccccc23)NC(=O)C(Cc2ccccc2)NC(=O)C(Cc2ccccc2)NC(=O)C(CC(N)=O)NC(=O)C(CCCCN)NC1=O (configuration not stated) | · | 19% | · | 22% | · | ·
CC1=C[C@@H](O)CC(C)(C)[C@@H]1/C=C/C(C)=C/C=C/C(C)=C/C=C/C=C(C)/C=C/C=C(C)/C=C/C1=C(C)C[C@H](O)CC1(C)C | · | 21% | · | -29% | · | ·
CC1=CC(C)(C)Nc2ccc(C)cc21 | ? | 2% | -12% | -7% | 4% | -11%[46.1 µM]
CC1=CC(C)(C)Nc2ccc(OC(=O)CN3C(=O)CCC3=O)cc21 | 0% | 6.3µM* | -3% | -89% | ? | -12%[46.1 µM]
COc1ccc(NC(=O)/C(Cl)=C(/Cl)S(=O)Cc2ccccc2)cn1 (configuration not stated) | -2% | 5µM* | 4% | -91% | ? | 1.3µM*
CC(C)Nc1nc(-c2ccccn2)nc(-c2ccccc2)c1C#N | -11% | 3.5µM* | -1% | -20% | -18%[46 µM] | -15%
CCN(CC)c1ccc(/C=N/NC(=O)c2ccco2)c(O)c1 | ? | ? | ? | -79%[10 µM] | · | 22%
COc1cccc(CNC(=O)c2cc(C)nc3c2c(C)nn3-c2cccc(F)c2)c1 | · | · | · | · | 4%[46 µM] | ·
Cc1cc(C(=O)N2CCN(C(c3ccccc3)c3ccccc3)CC2)no1 | 5% | -2% | 3% | -4%[10 µM] | -14% | -18%[46.1 µM]
CCOc1cc(/C=C2/SC(=S)NC2=O)ccc1OC(=O)c1ccco1 | -19% | 14µM* | 12% | -124% | -14%[46 µM] | -40%
SMILES | CBFb RUNX1 block | HttQ103 aggreg | MBNL1-CUG inh | HTT cytoprotect | Lamin A splicing | NPSR antag
CC(C)(C)c1ccc(C(=O)c2c[nH]c(C(=O)NCc3cccnc3)c2)cc1 | 2% | -15% | 1% | 7%[10 µM] | -8% | -19%[46.1 µM]
O=C(Nc1nc(NC(=O)c2ccco2)n(-c2ccccc2)n1)c1ccccc1 | -12% | ? | 9% | 4µM* | ? | ?
COc1cc2c(C#N)c(N3CCN(C)CC3)nc(N)c2c(N)n1 | 6% | -33% | -3% | -20% | -20% | -2%[46.1 µM]
CCOC(=O)C1=C(Cc2ccc(OC)cc2)C(=O)c2ccccc2C1=O | -5% | ? | ? | -26% | ? | ?
C/C(CC1CC(C)OC1=O)=N\NC(N)=S (configuration not stated) | -5% | 17% | -8% | -6%[10 µM] | -6% | 49%
CCOC(=O)c1cccc(NC(=O)N2CC(CC)Sc3ccccc32)c1 (configuration not stated) | · | · | · | · | -3%[46 µM] | ·
O=C1C2=C(S[C@@H]3O[C@H](CO)[C@@H](O)[C@H](O)[C@H]3O2)C(=O)c2ccccc21 | 11% | · | · | -15% | · | ·
O=c1oc(-c2ccc(C(F)(F)F)cc2)nn1Cc1cc(Cl)ccc1O | 6% | · | · | · | · | ·
Cn1ncc([N+](=O)[O-])c1C(=O)Nc1ccn(Cc2ccccc2F)n1 | -2% | 7% | ? | 0% | 12% | -1%[46.1 µM]
Cc1cc(C(=O)CN2C(=O)NC3(CCCc4sccc43)C2=O)c(C)n1-c1ccccc1 (configuration not stated) | ? | 22µM* | -10% | · | ? | -28%
CC(=O)C1=C(C)NC(SCC(=O)c2ccc(F)cc2)=C(C#N)C1c1ccco1 (configuration not stated) | -15% | -7% | ? | -20% | 8% | -17%[46.1 µM]
Cc1cc(Cc2cc(C)c(N)cc2N)c(N)cc1N | · | · | · | -13%[10 µM] | · | ·
O=C(CSc1nnc(Cn2nnc3ccccc32)o1)N(Cc1ccc(F)cc1)c1ccccc1 | 2% | 13µM* | 12% | 28%[10 µM] | ? | -29%[46.1 µM]
N#CC1=C(N)C2=C(N3CCCCC3)CCCC2C1(C#N)C#N (configuration not stated) | ? | -9% | ? | 2%[10 µM] | -4% | -19%[46.1 µM]
O=C(c1ccccc1)N1CCc2cc(CNS(=O)(=O)c3ccccc3Cl)ccc21 | · | · | · | · | -6%[46 µM] | ·
COc1cc(SSc2cc(OC)cc([N+](=O)[O-])c2N)c(N)c([N+](=O)[O-])c1 | -17% | -20%[9.22 µM] | ? | -4%[10 µM] | · | 3.2µM*
